A selection: hits, their analogues and other compounds. The true share with any hit is near 4.1%.
TRPM1 prom inh – MITF TRPM1 promoter inhibition in SK-MEL-5 cells; AID 488899; SK-MEL-5 TRPM1 promoter luciferase, 24 h; inhibition, % at 12.5 µM; 0.83% of 330,000 active;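 active means mean inhibition across replicates of 60% or more, whatever share of single replicates reaches that level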
TWEAK Fn14 block – TWEAK-Fn14 signaling inhibition. TWEAK-stimulated Fn14 reporter cells, luciferase luminescence, 8 h. inhibition, % at 10 µM. 2% of 360,000 active. AID 1159606; in the data active means inhibition above about 50%
Shn3 inh set2 – Schnurri-3 reporter inhibition in Clone20 osteoblasts | Clone20 osteoblast Shn3 3'UTR firefly luciferase, 24 h | inhibition, % at 12.5 µM | 0.52% of 360,000 active | AID 588674;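 active means mean inhibition of at least 75% with every replicate also reaching 75%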;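 further: 0% = median of neutral control wells and 100% = pilot-screen positive control compound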
Peg3 prom inh – Peg3 promoter activity inhibition | HeLa PEG-Prom luciferase reporter, luminescence, overnight | 1.7% of 360,000 active | inhibition, % at 20 µM | AID 588405;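 active means inhibition of at least 50% at 20 µM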
LMP1 NFkB inh – Epstein-Barr LMP1 NF-kappaB reporter inhibition | LMP1-induced NF-kappaB luciferase reporter cells, luminescence | inhibition, % at 12.5 µM | 0.69% of 350,000 active; in the data active means inhibition above about 41%;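 further: 0% = neutral control wells and 100% = reference inhibitor control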
TROY NFkB inh – blocks TROY-dependent signaling in reporter cells. Q293 LMP1-TROYcd NF-kB luciferase reporter, 4 h. inhibition, % at 10 µM. 0.98% of 360,000 active. AID 1347056;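 active means compounds whose plate-normalised and pattern-corrected inhibition of the luciferase reporter signal at the single screening dose is 50% or more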
* hit, by the source's call; x = no result given.

SMILES	TRPM1 prom inh	TWEAK Fn14 block	Shn3 inh set2	Peg3 prom inh	LMP1 NFkB inh	TROY NFkB inh
Cc1nn(-c2ccccc2)c(Cl)c1C(=O)NCCCCNC(=O)c1c(C)nn(-c2ccccc2)c1Cl	6	7	-32	-5	61*	10
O=C(CNC(=O)C(c1ccccc1)c1ccccc1)N/N=C\c1cccc(O)c1	8	7	-4	2	-8	5
CCCCNC(=O)C[C@@H]1C[C@@]2(C(=O)OC)CCCCC=C2N(Cc2cccc3ccccc23)C1=O	x	0	x	x	x	-8
Cc1ccccc1C(=O)N1CCN(c2ccc(NC(=O)CSc3ccc(Cl)cc3)cc2)CC1	50	19	83	14	58*	46
Cc1nc(Nc2nc3ccccc3o2)nc(C)c1C	-3	57*	-39	-81	8	17
COc1cc(C(=S)N2CCOCC2)cc(OC)c1OS(=O)(=O)c1ccc(C)cc1	6	-24	-1	13	1	15
COc1ccccc1N1CCN(c2ncnc3c2oc2ccccc23)CC1	2	21	-14	57*	16	34
N#Cc1ccccc1OCC(=O)N1CCN(C(=O)c2ccco2)CC1	8	21	4	4	-1	-7
O=C(Cn1c(=O)c2cccn2c2cccnc21)N1CCN(c2ccccc2F)CC1	5	-11	-5	0	71*	2
Cc1ccc(NC(=O)CCNC(=O)c2ccco2)cc1Cl	-8	15	-7	-3	-1	-22
CCC(=O)OCCNc1cc(SCCC(=O)OC)c2nonc2c1[N+](=O)[O-]	-7	2	19	30	3	27
CCOc1ccccc1NC(=O)c1c(NC(=O)CCC(=O)O)sc2c1CCCCC2	5	-9	-3	17	9	-8
O=C(N/N=C/c1ccccn1)c1cc(-c2ccc(Cl)cc2)nc2ccccc12	81*	16	79	-71	11	46
Cc1cc(OCC(=O)N(C)C2CCCCC2)ccc1Cl	-40	39	-56	-199	-26	66*
O=C(COC(=O)c1ccc(Br)c(S(=O)(=O)N2CCOCC2)c1)NC1CC1	4	-13	-9	-13	-12	10
CCCc1cc(=O)c2c(O)ccc(OC)c2o1	-3	10	6	5	55*	16
Cc1ccc(NC(=O)CN(c2ccc(Cl)cc2)S(=O)(=O)c2cc([N+](=O)[O-])ccc2Cl)cc1	9	34	-8	27	-8	14
COc1cc(-c2cnc3c(NC=O)cc(-c4ccccc4Cl)cn23)cc(OC)c1OC	x	59*	7	-1	x	44
COc1ccccc1C(=O)Nc1ccccc1SC(=O)c1ccccc1OC	-8	47	-47	-93	-21	50*
Cn1c(=O)c2cc(NC(=O)NCCc3cccs3)ccc2n1Cc1ccccc1	x	-15	5	-25	x	-20
c1ccc(CCNc2ncnc3ccccc23)cc1	-25	68*	57	-268	-6	25
CCN(C(=O)CSc1nc(N)cc(N)n1)C1CCS(=O)(=O)C1 (stereo not drawn)	4	2	-6	2	-16	0
CC(C)n1nnnc1SCC(=O)N1N=C(c2cccs2)CC1c1cccs1 (stereo not drawn)	-59	-8	-86	-262	-11	-55
O=C(CCS(=O)(=O)c1ccccc1)Nc1ccc(S(=O)(=O)Nc2nccs2)cc1	-8	2	1	10	-1	-10
CCCCC(=O)NC(c1ccco1)c1cc(Cl)c2cccnc2c1O (stereo not drawn)	6	26	78	49	31	21
CC1NC(=S)N(Cc2ccccc2)C1=O (stereo not drawn)	5	7	8	7	2	15
Cc1ccc(NC(=O)CSc2ccccc2NC(=O)c2ccccc2Cl)cc1Cl	-2	73*	2	-23	-13	17
Cc1cc(C)cc(Cn2cc(CN3CC(N4CCN(C)CC4)CS3(=O)=O)nn2)c1 (stereo not drawn)	x	-6	x	x	x	-10
COc1ccc([C@H]2C[C@H](n3cc(COC(=O)c4ccccc4)nn3)[C@@H](O)CN2CC2CCCCC2)cc1	x	-4	-6	-19	5	-10
